Experimental data as given in PubChem BioAssay AID504375 (National Center for Advancing Translational Sciences (NCATS), 2011).
Screen size: about 1,600 compounds; about 25 (2%) were called active. About 7% were inconclusive and are not listed. Many of the other results were omitted from the sample, so actives are more common in it than they were. A number with no mark means an inactive call. Calls follow the shape of the dose curve; as a rule, active = well fitted inhibition curve with a large enough effect; inconclusive = small, poorly fitted or top-dose-only effect, or effect the other way; inactive = no such curve, though single readings can be large or run the other way.

target: Runt-related transcription factor 1 (Homo sapiens) + Core-binding factor subunit beta (Homo sapiens) (UniProt Q01196+Q13951); assay: qHTS Assay for Compounds Blocking the Interaction Between CBF-beta and RUNX1 for the Treatment of Acute Myeloid Leukemia: Hit Validation with Orthogonal Assay; conditions: CBFbeta-RUNX1 binding orthogonal assay, biochemical; series mostly up to 41 µM; activity change, negative = inhibition: at the top concentration
Description: NIH Chemical Genomics Center [NCGC]
NIH Molecular Libraries Probe Production centers Network [MLPCN]
Assay Submitter (PI): Paul Liu
Core Binding Factor (CBF) abnormalities are associated with 20-25% of all acute myeloid leukemias (AML), of which 5-10% are further sub classified as acute myelomonocytic leukemia with eosinophilia, also known as M4Eo in the FAB classification scheme. This subtype of leukemia is usually associated with chromosome 16 inversion (p13:q22). Chromosome 16 inversion results in formation of the fusion oncogene CBFB-MYH11, which encodes the fusion protein CBF-beta-SMMHC.
It has been hypothesized that the interference of CBF-beta and RUNX1 binding could have therapeutic implications for patients with CBF mediated leukemias. We developed a CBF-beta and RUNX1 binding assay in AlphaScreenTM format and optimized it for high throughput screening to search for inhibitors. The goal of this project is to screen MLPCN's compound collection (MLSMR) for identifying the inhibitors of the interaction between CBF-beta and RUNX1 proteins as research probes. If these probes work well in the animal models, the ultimate goal of this project is to development a new drug treatment for this disease.
This assay can not be used to assess how apparent inhibitors interfere with protein binding, and whether inhibitors specifically bind to either protein. Disruption of this protein-protein interaction, through any mechanism, is the intended target activity.
The present data set was run to confirm the activity of hits from the primary screen using an orthogonal assay technology for measuring protein-protein interaction disruption.
A TR-FRET (time resolved fluorescence resonance energy transfer) assay was performed using the same assay buffer, protein concentrations and incubation times as described previously in the AlphaScreen assay, except that terbium (Tb+) labeled anti-his-antibody and XL665 linked streptavidin were used to capture the binding signal. The Tb+ labeled anti-his-antibody captures His(6)-CBF and XL665 linked streptavidin binds to biotin-RUNX1. The binding of RUNX1 to CBFbrings Tb+ and XL665 to proximity resulting in a TR-FRET signal. Briefly, in a white 384-well plate, 10 µl/well of mixture of biotin-RUNX1 and His(6)-CBFwere incubated with 10 µl/well buffer (positive control) or 10 µl/well compounds (negative control) for 20 min followed by an addition of 10 µl/well of Tb+ labeled anti-his(6)-antibody and XL665 linked streptavidin. After 90 min of incubation in the dark, the assay plate was measured in the Envision plate reader using TR-FRET detection mode. For the 1536-well plate format, 3 µl/well mixture of biotin-RUNX1 and His(6)-CBF (30 nM per protein) was incubated with 23 nl/well compound (dissolved in 100% DMSO) or the equivalent DMSO concentration (positive control) for 30 min followed by the addition of 1 µl/well of 0.44 ng Tb+ labeled anti-his(6)-antibody and 5 nM streptavodin-XL665. After 90 min of incubation, the assay plate was measured in the Envision plate reader.
The TR-FRET assay for detecting interaction between HIV-I Tat and […] was similarly performed with the recombinant full-length HIV-I Tat CLADE B and HIV-I Tat Biotin conjugated proteins supplied by Diatheva (Fano, Italy). Briefly, the His-CBF and Biotin-RUNX1 complex at a working concentration of 83.3 nM per protein were pre-incubated in assay buffer for 10 minutes on ice. Then HIV-I Tat or unlabeled CBF were added to reach final concentrations (Supplementary Figure 4b) and incubated for 5 minutes. Finally anti-His antibody and streptavidin-XL665 at a final concentration of 2.2 ng and 5 nM, respectively, were added to the plate, which was incubated for 1 hr prior to reading on the PerkinElmer Envision plate reader.
Keywords: MLSMR, MLPCN, NIH Roadmap, qHTS, NCGC, Core binding factor, CBF, CBF-beta, Acute myeloid leukemia
% is scaled to controls: 0 for no effect and ±100 for the full control effect; potency is read from the fitted curve at half-maximal effect.

Chain of Runt-related transcription factor 1 (Homo sapiens) + Core-binding factor subunit beta (Homo sapiens) (Q01196 whole entry, looked up): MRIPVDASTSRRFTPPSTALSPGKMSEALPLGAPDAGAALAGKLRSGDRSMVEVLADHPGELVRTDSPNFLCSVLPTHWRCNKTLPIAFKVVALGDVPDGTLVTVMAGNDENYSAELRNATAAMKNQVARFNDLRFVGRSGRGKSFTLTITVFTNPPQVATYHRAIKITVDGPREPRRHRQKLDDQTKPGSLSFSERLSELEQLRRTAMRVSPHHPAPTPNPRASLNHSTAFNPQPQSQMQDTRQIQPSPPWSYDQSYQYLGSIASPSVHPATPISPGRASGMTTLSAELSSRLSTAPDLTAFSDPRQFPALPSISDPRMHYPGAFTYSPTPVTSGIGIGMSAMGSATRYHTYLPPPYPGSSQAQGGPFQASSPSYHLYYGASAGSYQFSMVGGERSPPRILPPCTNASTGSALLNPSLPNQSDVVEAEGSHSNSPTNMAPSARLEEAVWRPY
Chain of Runt-related transcription factor 1 (Homo sapiens) + Core-binding factor subunit beta (Homo sapiens) (Q13951 whole entry, looked up): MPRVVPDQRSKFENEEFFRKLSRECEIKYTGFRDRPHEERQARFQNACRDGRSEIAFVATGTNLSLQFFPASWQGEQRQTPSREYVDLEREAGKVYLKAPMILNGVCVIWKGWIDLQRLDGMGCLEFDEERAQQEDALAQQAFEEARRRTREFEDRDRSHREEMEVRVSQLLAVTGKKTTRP

Row | Compound | activity change, negative = inhibition | Potency
1 | O=C(O)c1ccccc1Sc1ccccc1S(=O)(=O)NC1CCCCC1 | -9.91% | –
2 | CC(=O)Nc1ccc(NS(=O)(=O)c2ccc(C)cc2)cc1[N+](=O)[O-] | 31.5% | –
3 | C(=C\c1nccc2c1[nH]c1ccccc12)/c1ccccc1 | 10.1% | –
4 | O=C(NNC(=S)Nc1ccccc1C(F)(F)F)C1CC1 | 1.1% | –
5 | Clc1ccc(C2=Nn3c(Cn4nnc5ccccc54)nnc3SC2)cc1 | 2.69% | –
6 | Cc1nc2ccc(NC(=S)N3CCOCC3)cc2nc1C | – | 12.6 µM (active)
7 | COC(=O)c1ccccc1N=Nc1c(C)noc1C | 12.7% | –
8 | Cc1nn(Cc2ccccc2)c(C)c1/C=N/NC(=O)c1ccncc1 | 2.97% | –
9 | Cc1nn(-c2ccccc2)nc1C(=O)NNC(=O)c1cccc2ccccc12 | 22.3% | –
10 | CCCCC(=O)Nc1ccc(NC(=S)NC(=O)c2ccco2)cc1OC | -1.9% | –
11 | Cc1cc(NC(=O)CN2CCOCC2)n(-c2ccccc2)n1 | 4.36% | –
12 | Cc1cccc(C)c1NC(=S)N1CCOCC1 | 3.77% | –
13 | Oc1cccc(O)c1O | – | 0.888 µM (active)
14 | COc1cc(NCc2ccccc2O)c2ncccc2c1 | 9.87% | –
15 | CC(C)N(Cc1ccccc1)C(=O)c1ccc2nsnc2c1 | 18% | –
16 | CN(C)c1cccc(N(C)C)c1CNC(=O)C(C)(C)C | 1.48% | –
17 | COc1ccccc1C1CCN(C(=O)c2cccs2)CC1 | 1.7% | –
18 | Cc1ccc2c(c1C)NC(C(=O)O)C1CC=CC21 (centres undefined) | – | 7.08 µM (active)
19 | Fc1c(CSC(=S)N2CCOCC2)cccc1CSC(=S)N1CCOCC1 | 8.61% | –
20 | CCc1sc(N)nc1-c1ccccc1 | 9.08% [at 22.1 µM] | –

Row | Compound | activity change, negative = inhibition | Potency
21 | O=C(O)c1ccccc1C(=O)Nc1ccc(-n2ccc(C(F)(F)F)n2)cc1 | -6.89% | –
22 | O=C(NC(=S)Nc1ccccc1N1CCCC1)c1ccco1 | 3.85% | –
23 | N[C@H](Cc1ccc(O)c(O)c1)C(=O)O | – | 7.08 µM (active)
24 | c1ccc(-c2nnc(-c3ccccn3)nc2NC2CCCCC2)cc1 | -3.48% [at 82.4 µM] | –
25 | O=C(CSc1nc2ccccc2n1Cc1ccccc1Cl)N/N=C/c1ccccc1C(=O)O | -14.6% | –
26 | CN1C2CCC1CC(NC(=O)c1ccc(Cl)cc1)C2 (centres undefined) | 10.2% | –
27 | c1ccc(-c2n[nH]c(-c3ccccn3)n2)nc1 | -1.29% [at 82.4 µM] | –
28 | COc1cccc(/C=N/n2nnnc2N)c1 | 8.92% | –
29 | CC(=O)N1CCCC1(C(=O)O)c1ccccc1 (centres undefined) | 3.9% | –
30 | C/C(=N\Nc1cccc(Cl)c1)C1(C)N(O)C(C)(C)C(c2ccco2)=[N+]1[O-] (centres undefined) | 18.1% | –
31 | Cc1nn(C)c(=O)c(N)c1-c1cc(-c2ccc(Cl)c(Cl)c2)n[nH]1 | 9.21% | –
32 | C/C(=N\O)C1CC(CC(=O)O)C1(C)C (centres undefined) | 5.63% | –
33 | CC(=O)N1N=C2c3ccccc3CCC2C1c1cccs1 (centres undefined) | 7.29% | –
34 | Cc1nc([N+](=O)[O-])cn1CC(O)c1ccccc1 (centres undefined) | 20.8% | –
35 | COc1c(/C=N/NC(=O)c2ccncc2)c(CCN(C)C(C)=O)cc2c1OCO2 | -7.29% | –
36 | CC(=O)Nc1ccc(Nc2cc(C(C)C)nc3c(-c4ccccc4)c(C)nn23)cc1 | 9.96% | –
37 | NS(=O)(=O)c1ccc(Sc2ccccn2)c([N+](=O)[O-])c1 | 54.9% | –
38 | CN(C)c1nc(-c2ccccn2)nnc1-c1ccccc1 | – | 22.4 µM (active)
39 | O=C(O)C1CC(c2ccccc2)=Nc2ccccc2S1 (centres undefined) | -10.5% | –
40 | Cc1cc(C)c(OCC(=O)N(Cc2ccc(N(C)C)cc2)C2CCS(=O)(=O)C2)c(C)c1 (centres undefined) | 1.38% | –

Row | Compound | activity change, negative = inhibition | Potency
41 | CC(=O)c1sccc1NC(=O)c1ccccc1C(=O)O | 3.8% | –
42 | COC(=O)c1scc(C)c1NC(=O)/C=C/C(=O)O | -12.4% | –
43 | CC(C)(O)P(=O)(O)CCc1ccccc1 | 15.2% | –
44 | COc1ccc(C(=O)Nc2cccnc2Sc2ccc(Cl)cc2)cc1 | -4.01% | –
45 | Cn1c(SCC(=O)NC(=O)Nc2ccccc2)nnc1-c1ccncc1 | -1.38% | –
46 | CC(C)(C)NC(=O)c1cccc2c1C(=O)c1ccccc1-2 | 19.1% | –
47 | COc1ccccc1/C=C/C=NC1C(=O)N(c2ccccc2)[N+](C)=C1C (centres undefined) | -5.85% | –
48 | Cc1nc([N+](=O)[O-])cn1C(C)C | -1.09% | –
49 | Cc1cc(O)c(C=O)c2c1C(=O)Oc1c(COC(=O)/C=C/C(=O)O)c(O)c(C(=O)O)c(C)c1O2 | – | 28.2 µM (active)
50 | Cn1nc2c3ccccc3n(Cc3ccc(F)cc3)c2nc1=S | 12% | –
51 | COc1ccccc1/C=C/C=N/n1c(-c2ccccn2)n[nH]c1=S | 11.2% | –
52 | O=C(CCl)NC1(C(F)(F)F)C(=O)Nc2c1c(=O)[nH]c(=O)n2-c1ccccc1 (centres undefined) | -7.72% | –
53 | CCC(C)NC(=O)CC(C)C (centres undefined) | 0.673% | –
54 | COc1cccc(N/C(=N/C(=S)Nc2ccc(C)cc2C)Nc2nc(C)cc(C)n2)c1 | -7.98% | –
55 | O=C(Nc1ccc2ccccc2c1)c1ccc(Cl)cc1Cl | -9.19% | –
56 | O=C(O)C1Nc2c(O)cccc2C2C=CCC12 (centres undefined) | – | 3.55 µM (active)
57 | COc1cc(OC)c(OC)cc1/C=N/NC(=O)CCc1c(C)n[nH]c1C | 18.8% | –
58 | CC(C)Nc1cc(C(C)(C)C)nc2c(-c3ccccc3)cnn12 | 4.12% | –
59 | Cc1cccn(Cc2c(F)cccc2Cl)c1=O | -6.17% | –
